Results on 7 compounds are retold here after PubChem BioAssay (NCI).

This is part of a sample that, as a whole, favours compounds with a hit. Of some 83,000 tested, about 20% had one in any assay.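 Results are percent growth after 48 hours of single-concentration exposure. 100 means growth as in untreated cells, lower positive values show inhibition; negative values down to -100 show cell death.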 Unmarked numbers belong to inactive results. Active and inactive are the calls of the source. The calls were made as follows: active = growth percent below 10; inactive = the rest.

Holding throughout (assay): NCI-60 one-dose screen, 48 h (100 = growth as untreated, 0 = no growth, -100 = all killed)
What all share (conditions): 10 µM unless noted

Test [1] has as its system NCI-H23 lung.
The subject of test [2] is NCI-H322M lung.
Test [3] concerns HOP-62 NSCLC.
In test [4] the test system is NCI-H460 lung.
Test [5] deals with HOP-92 NSCLC.
Test [6] concerns NCI-H522 lung.
The test system of test [7] is A549/ATCC NSCLC.
The subject of test [8] is 786-0 renal.
Test [9] has as its system COLO 205 colon.
The test system of test [10] is DU-145 prostate.
For test [11], the system named is K-562 leukemia.
The test system of test [12] is MALME-3M melanoma.
The subject of test [13] is MDA-MB-231 breast.
Test [14] has as its system RXF 393 renal.
Test [15] deals with SF-268 CNS.
The subject of test [16] is SF-295 CNS.
Test [17] deals with SF-539 CNS.
The subject of test [18] is UACC-257 melanoma.
In test [19] the test system is M14 melanoma.
The test system of test [20] is HCT-15 colon.

For `COc1ccc(Cn2cc(Cn3c(=O)c(-c4nc5ccccc5[nH]4)cc4ccccc43)nn2)c(OC)c1OC`, the growth in test [1] is 4.71% (active); in [2], 18%; in [3] it was 9.29% (active); in test [4] it was 1.94% (active); in test [5], -2.19% (active); in test [6], -1.1% (active). Also, the growth in [7] is 9.33% (active); in [8], -50.1% (active); in [9] it was 13.5%; in test [10], -59.6% (active); in test [11], 9.91% (active); in test [12], 24.6%. In addition, the growth in test [13] is 1.9% (active); in [14] it was -28.4% (active); in [15], 2.39% (active); in test [16] it was 1.99% (active); in [17], -28.6% (active); in test [18] it was 46.9%. Further, the values for the growth in [19] and in [20] were -50.3% (active) and 11.1%, respectively.

As to `CC1(O)COCCCCOc2c(CN)cccc2NC(=O)c2nc(cnc2N)-c2ccc(cc2)S(=O)(=O)C(C)(C)C1` (stereo not given), the growth in test [1] was -66.7% (active); in test [2], -1.9% (active); in test [3] it was -25.5% (active); in test [4] it was -61.9% (active); in test [5], -5.59% (active); in [6], -40.5% (active). Moreover, the growth was -52.8% (active) in test [7]; -58% (active) in [8]; -47.9% (active) in test [9]; -73.4% (active) in test [10]; 0.195% (active) in test [11]; -86.6% (active) in test [12]. In addition, the growth in [13] was -76.3% (active); in [14], -76.2% (active); in test [15], -66.6% (active); in [16] it was -90.3% (active); in [17], -93.4% (active); in test [18], -66.4% (active). For the same compound, the growth is -76.7% (active) in test [19] and -82.7% (active) in test [20].

With `O=C(Nc1ccc(Br)cc1F)c1cc(Cl)ccc1O`, the growth was -8.01% (active) in test [1]; 4.59% (active) in [2]; -14% (active) in [3]; 3.19% (active) in [4]; -18.8% (active) in [5]; -8.76% (active) in [6]. Further, the growth was 8.65% (active) in test [7]; -6.93% (active) in test [8]; 24.2% in test [9]; 11.8% in [10]; 5.34% (active) in test [11]; -34.7% (active) in [12]. Besides, the growth in test [13] was -27.9% (active); in test [14], -0.138% (active); in [15], 2.69% (active); in test [16], -62.6% (active); in test [17], -1.11% (active); in [18] it was -14% (active). The growth in test [19] is -28.3% (active); in test [20] it was 2.29% (active).

For `CN(C)c1ccc(N=Cc2ccc(N3CCOCC3)cc2)cc1`, the growth in test [1] was 68.5%; in test [2] it was 106%; in test [3] it was 87.3%; in [4], 92.3%; in test [5] it was 100%; in [6], 42.4%. Also, the growth is 73.7% in [7]; 101% in [8]; 3.73% (active) in test [9]; 99.6% in test [10]; 56.6% in test [11]; 81.8% in [12]. Besides, the growth in [13] is 48.2%; in test [14], 130%; in test [15], 84.7%; in [16] it was 83.3%; in test [17], 31.6%; in test [18], 84.8%. Also, the growth in test [19] was 71.2%; in test [20] it was 77.3%.

For the compound `C#CCn1cc(C=C2C(=O)NC(=O)NC2=O)c2cc(Cl)ccc21`, the growth in test [1] is 90.5%; in test [2] it was 87.6%; in test [3], 95.5%; in test [4], 63.1%; in test [5], 88.7%; in test [6] it was 71.7%. The growth in [7] is 96.1%; in test [8] it was 106%; in [9] it was 123%; in [10], 87.6%; in test [11] it was 82.6%; in test [12], 98.4%. Moreover, the growth is 86.2% in test [13]; 72.3% in [14]; 81.1% in test [15]; 92.6% in test [16]; 82.5% in test [17]; 94.6% in [18]. In addition, the growth in [19] is 85.1%; in [20], 82.8%.

In the case of `Nc1cccc(Nc2cc(S(=O)(=O)O)c(N)c3c2C(=O)c2ccccc2C3=O)c1`, the growth is 109% in test [1]; 124% in test [2]; 114% in test [3]; 108% in test [4]; 132% in [5]; 82.5% in test [6]. Besides, the growth in test [7] is 102%; in [8], 111%; in test [9] it was 110%; in [10], 119%; in [11] it was 101%; in [12], 105%. Also, the growth in test [13] was 107%; in test [14], 119%; in test [15] it was 101%; in test [16], 118%; in test [17], 101%; in [18], 97%. Also, the growth in [19] is 103%; in test [20], 96.7%.

In the case of `O=c1cc(-c2ccccc2)oc2cc(OCc3cn(Cc4ccc(F)cc4)nn3)cc(OCc3cn(Cc4ccc(F)cc4)nn3)c12`, the growth in test [1] is 29.2%; in test [2], 43.5%; in test [3], 12.4%; in [4], 2.98% (active); in test [5], -18% (active); in [6], 17.6%. The growth in [7] was 23.2%; in [8], 1.13% (active); in test [9] it was 68.4%; in test [10], 40%; in [11] it was 45.5%; in [12], 15.2%. Moreover, the growth was 9.1% (active) in [13]; -8.05% (active) in [14]; 21.8% in test [15]; 38.9% in [16]; -10.5% (active) in test [17]; 46.4% in test [18]. Also, the growth was 56.8% in [19] and 73.5% in test [20].
